Five compounds from the supplement of paper PMC9694430 can be followed below.

SMILES strings stand for the structures.

What all share (assay): thermal shift delta Tm vs DMSO control; higher = stronger stabilization (binding)
Holding throughout (settings): 12.5 µM; protein concentration 2 µM

One assay deals with LOC_OS01G57100-cb003. In outline: (§1)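 The melting temperature shift given here is a triplicate mean, measured against protein that received only DMSO. Melting temperatures came from Boltzmann fits of differential scanning fluorimetry data on E. coli-expressed, purified rice kinase domain constructs. Each 19.5 μl well contained 2 μM kinase, 100 mM potassium phosphate pH 7.5, 150 mM NaCl, 10% glycerol, 5 × SYPRO Orange and compound in DMSO. Plates were scanned from 25°C to 95°C at 0.05°C/s.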

The test system of another assay is LOC_OS01G60330-cb001. In outline: as §1
The test system of another assay is LOC_OS01G60700-cb002. In outline: as §1
Another assay has as its system LOC_OS01G63280-cb003. In outline: as §1
A further assay deals with LOC_OS01G67340-cb003. In outline:
as §1

The subject of the next assay is LOC_OS01G70970-cb002. In outline: as §1
Another assay relates to LOC_OS02G07810-cb001. In outline: as §1
A further assay relates to LOC_OS02G08530-cb003. In outline: as §1
For another assay, the system named is LOC_OS02G14120-cb001. In outline:
as §1

The subject of another assay is LOC_OS02G17970-cb001. In outline:
as §1

The next assay deals with LOC_OS02G45750-cb003. In outline:
as §1

The next assay relates to LOC_OS02G54510-cb004. In outline:
as §1

The test system of a further assay is LOC_OS03G04050-cb001. In outline:
as §1

A further assay deals with LOC_OS03G12390-cb001. In outline: as §1
The next assay concerns LOC_OS03G27990-cb004. In outline:
as §1

The test system of another assay is LOC_OS03G50450-cb001. In outline:
as §1

A further assay deals with LOC_OS03G50810-cb003. In outline:
as §1

The next assay has as its system LOC_OS04G35114-cb001. In outline:
as §1

In a further assay the test system is T1, LOC_OS04G38480-cb003.
T1 sequence (whole entry): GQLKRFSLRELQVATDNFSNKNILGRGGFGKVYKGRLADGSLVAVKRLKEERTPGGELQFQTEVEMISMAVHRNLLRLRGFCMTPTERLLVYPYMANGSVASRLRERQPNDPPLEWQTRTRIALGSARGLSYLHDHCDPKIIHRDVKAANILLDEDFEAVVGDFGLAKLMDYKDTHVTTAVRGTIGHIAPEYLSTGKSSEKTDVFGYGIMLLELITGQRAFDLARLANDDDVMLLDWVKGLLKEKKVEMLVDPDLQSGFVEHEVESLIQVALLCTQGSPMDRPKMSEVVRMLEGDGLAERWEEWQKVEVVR
In outline:
as §1

The subject of another assay is T2, LOC_OS04G41100-cb001.
T2 sequence (whole entry): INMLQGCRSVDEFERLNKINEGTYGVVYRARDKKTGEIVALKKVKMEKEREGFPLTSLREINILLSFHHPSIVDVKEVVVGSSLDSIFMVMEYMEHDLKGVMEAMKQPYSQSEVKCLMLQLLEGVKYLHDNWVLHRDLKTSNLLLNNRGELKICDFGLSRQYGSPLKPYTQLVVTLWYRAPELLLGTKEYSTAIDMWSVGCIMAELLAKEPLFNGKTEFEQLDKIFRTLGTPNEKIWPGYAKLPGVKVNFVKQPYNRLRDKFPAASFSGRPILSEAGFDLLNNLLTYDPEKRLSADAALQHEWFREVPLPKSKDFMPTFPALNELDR
In outline: as §1

With `CCNC(=O)Nc1ccc(-c2nc3c(c(N4CCOC[C@@H]4C)n2)CCN(C2COC2)C3)cc1`, the “thermal shift delta Tm” value is 1.02 °C with LOC_OS01G57100-cb003; 0.52 °C in the assay on LOC_OS01G60330-cb001; 0.42 °C in the assay with LOC_OS01G60700-cb002; 0.65 °C with LOC_OS01G63280-cb003; 0.16 °C in the assay on LOC_OS01G67340-cb003; 0.23 °C in the assay on LOC_OS01G70970-cb002. Moreover, the “thermal shift delta Tm” value with LOC_OS02G07810-cb001 is 0.04 °C; with LOC_OS02G08530-cb003, 0.71 °C; in the assay on LOC_OS02G14120-cb001, -0.29 °C; in the assay with LOC_OS02G17970-cb001, -0.11 °C; in the assay with LOC_OS02G45750-cb003, 1.07 °C; with LOC_OS02G54510-cb004, 0.26 °C. The “thermal shift delta Tm” value in the assay with LOC_OS03G04050-cb001 is 0.61 °C; in the assay with LOC_OS03G12390-cb001, -0.06 °C; with LOC_OS03G27990-cb004, 0.78 °C; in the assay on LOC_OS03G50450-cb001 it was 0.68 °C; in the assay on LOC_OS03G50810-cb003 it was 0.23 °C; in the assay with LOC_OS04G35114-cb001, 0.56 °C. In addition, the “thermal shift delta Tm” value with LOC_OS04G38480-cb003 is -0.03 °C; in the assay with LOC_OS04G41100-cb001, 0.46 °C.

As for `Cc1ccc(Nc2nccc(N(C)c3ccc4c(C)n(C)nc4c3)n2)cc1S(N)(=O)=O` [Pazopanib], the “thermal shift delta Tm” value in the assay with LOC_OS01G57100-cb003 worked out at 0.76 °C; in the assay with LOC_OS01G60330-cb001, 3.85 °C; in the assay with LOC_OS01G60700-cb002 it was 1.11 °C; with LOC_OS01G63280-cb003 it was 0.59 °C; with LOC_OS01G67340-cb003 it was 0.96 °C; in the assay with LOC_OS01G70970-cb002 it was 0.44 °C. Further, the “thermal shift delta Tm” value is 0.68 °C in the assay with LOC_OS02G07810-cb001; 1.82 °C with LOC_OS02G08530-cb003; 3.43 °C in the assay with LOC_OS02G14120-cb001; 0.74 °C in the assay on LOC_OS02G17970-cb001; 3.24 °C with LOC_OS02G45750-cb003; 0.61 °C in the assay with LOC_OS02G54510-cb004. Besides, the “thermal shift delta Tm” value in the assay on LOC_OS03G04050-cb001 was found to be 0.35 °C; in the assay with LOC_OS03G12390-cb001, 0.19 °C; with LOC_OS03G27990-cb004 it was 0.23 °C; in the assay on LOC_OS03G50450-cb001, 0.21 °C; in the assay with LOC_OS03G50810-cb003 it was 0.98 °C; with LOC_OS04G35114-cb001, 4.53 °C. Moreover, the “thermal shift delta Tm” value stood at 1.63 °C in the assay on LOC_OS04G38480-cb003 and 3.44 °C with LOC_OS04G41100-cb001.

`NC1(c2ccc(-c3nc4ccn5c(=O)[nH]nc5c4cc3-c3ccccc3)cc2)CCC1`: the “thermal shift delta Tm” value was -0.32 °C in the assay with LOC_OS01G57100-cb003; 1.3 °C in the assay with LOC_OS01G60330-cb001; 1.21 °C in the assay with LOC_OS01G60700-cb002; -0.33 °C in the assay with LOC_OS01G63280-cb003; -0.9 °C in the assay on LOC_OS01G67340-cb003; 0.31 °C in the assay with LOC_OS01G70970-cb002. The “thermal shift delta Tm” value is 0.4 °C in the assay on LOC_OS02G07810-cb001; 0.46 °C with LOC_OS02G08530-cb003; -0.05 °C in the assay with LOC_OS02G14120-cb001; 1.42 °C with LOC_OS02G17970-cb001; -0.2 °C in the assay with LOC_OS02G45750-cb003; 0.21 °C in the assay with LOC_OS02G54510-cb004. For the same compound, the “thermal shift delta Tm” value with LOC_OS03G04050-cb001 was 0.25 °C; with LOC_OS03G12390-cb001 it was -0.32 °C; in the assay on LOC_OS03G27990-cb004, 0.81 °C; in the assay on LOC_OS03G50450-cb001, 0.2 °C; in the assay with LOC_OS03G50810-cb003, -0.2 °C; with LOC_OS04G35114-cb001, 0.61 °C. Also, the “thermal shift delta Tm” value was -0.22 °C in the assay with LOC_OS04G38480-cb003 and 0.57 °C with LOC_OS04G41100-cb001.

For `CC(C)(CO)n1cc(C(=O)c2cncc(NC(=O)Cc3ccc(Cl)cn3)c2)c2cnc(N)nc21`, the “thermal shift delta Tm” value was 0.95 °C in the assay with LOC_OS01G57100-cb003; 0.35 °C with LOC_OS01G60330-cb001; 0.16 °C in the assay with LOC_OS01G60700-cb002; 0.14 °C in the assay with LOC_OS01G63280-cb003; 0.19 °C with LOC_OS01G67340-cb003; 0.28 °C in the assay with LOC_OS01G70970-cb002. Besides, the “thermal shift delta Tm” value in the assay on LOC_OS02G07810-cb001 is -0.84 °C; with LOC_OS02G08530-cb003, 0.77 °C; in the assay on LOC_OS02G14120-cb001 it was 3.51 °C; with LOC_OS02G17970-cb001 it was 0.53 °C; in the assay with LOC_OS02G45750-cb003, 1.08 °C; in the assay on LOC_OS02G54510-cb004 it was 0.19 °C. The “thermal shift delta Tm” value in the assay with LOC_OS03G04050-cb001 turned out to be 0.46 °C; with LOC_OS03G12390-cb001, 0.3 °C; with LOC_OS03G27990-cb004 it was 0.39 °C; in the assay with LOC_OS03G50450-cb001 it was 0.47 °C; with LOC_OS03G50810-cb003, 0.51 °C; with LOC_OS04G35114-cb001, 0.51 °C. Moreover, the figures for the “thermal shift delta Tm” value in the assay on LOC_OS04G38480-cb003 and in the assay with LOC_OS04G41100-cb001 were 1.37 °C and 0.41 °C, respectively.

Regarding `O=S(=O)(c1cccc2c(I)cccc12)N1CCCNCC1`, the “thermal shift delta Tm” value with LOC_OS01G57100-cb003 is 0.91 °C; in the assay with LOC_OS01G60330-cb001, -0.01 °C; with LOC_OS01G60700-cb002, 0 °C; with LOC_OS01G63280-cb003, 0.2 °C; in the assay with LOC_OS01G67340-cb003, 0 °C; in the assay with LOC_OS01G70970-cb002 it was 0.35 °C. Besides, the “thermal shift delta Tm” value is 0.33 °C in the assay on LOC_OS02G07810-cb001; 0.35 °C in the assay with LOC_OS02G08530-cb003; 0.9 °C with LOC_OS02G14120-cb001; 0.24 °C with LOC_OS02G17970-cb001; 0.53 °C in the assay with LOC_OS02G45750-cb003; -0.05 °C with LOC_OS02G54510-cb004. Further, the “thermal shift delta Tm” value amounted to 0.42 °C in the assay on LOC_OS03G04050-cb001; 0.16 °C in the assay on LOC_OS03G12390-cb001; 0.1 °C in the assay with LOC_OS03G27990-cb004; 0.19 °C in the assay on LOC_OS03G50450-cb001; 0.19 °C in the assay with LOC_OS03G50810-cb003; 0.11 °C with LOC_OS04G35114-cb001. Also, the “thermal shift delta Tm” value with LOC_OS04G38480-cb003 worked out at 2.17 °C; in the assay with LOC_OS04G41100-cb001 it was 0.44 °C.
